This note sets out measurements from PubChem BioAssay (NCI).

Structures are written as SMILES. About 79,000 compounds went through this panel and 15% of them were active in at least one assay; those are over-represented in the sample as a whole. A number with no mark means an inactive call. Calls of active or inactive are those of the source. Rule as the data show it: active = growth inhibition above about 70%; inactive = the rest.

Test [1] is described as follows: NCI Yeast Anticancer Drug Screen. Data for the rad50 strain (AID 155).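 Also: 0% = growth of vehicle-only cultures of the same strain.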 As to conditions: S. cerevisiae rad50 strain growth inhibition; at 50.0 µM; hits give high values. The procedure, abridged:
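Growth of the mutant yeast was measured after compound exposure and referenced to vehicle-treated cultures.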

A short description of test [2]: NCI Yeast Anticancer Drug Screen. Data for the mec2-1 strain (AID 157). The note with it: S. cerevisiae mec2-1 strain, at 50.0 µM, hits give high values. The essentials:
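mec2-1 yeast strain, carrying an alteration in DNA damage repair or cell cycle control, was exposed to compounds; growth inhibition was measured relative to vehicle-treated controls.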

The nature of test [3]: NCI Yeast Anticancer Drug Screen. Data for the sgs1 mgt1 strain (AID 161).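 Also: 0% = growth of cultures given vehicle only.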 The note with it: S. cerevisiae sgs1 mgt1 strain, at 50.0 µM, hits give high values. The procedure, abridged: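 Compounds are added to genetically altered yeast, and growth is compared with cultures given vehicle alone to give percent inhibition.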
Test [4] in a line: NCI Yeast Anticancer Drug Screen. Data for the cln2 rad14 strain (AID 165).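 Also: 0% = growth equal to vehicle treated cultures.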 The note with it: S. cerevisiae cln2 rad14 strain, at 50.0 µM, hits give high values. The procedure, abridged:
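Yeast carrying cln2 and rad14 alterations (cell cycle control and DNA damage repair) were exposed to compounds. Growth inhibition was measured against vehicle-treated controls.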

The nature of test [5]: NCI Yeast Anticancer Drug Screen. Data for the bub3 strain (AID 167). The note with it: S. cerevisiae bub3 mutant strain, at 50.0 µM, hits give high values. The procedure, abridged: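 Whole-cell yeast assay. The mutant strain was incubated with compounds, and growth inhibition was determined by comparison with vehicle-treated cells.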
Test [6] is described as follows: NCI Yeast Anticancer Drug Screen. Data for the mlh1 rad18 strain (AID 175). The note with it: S. cerevisiae mlh1 rad18 strain growth inhibition; at 50.0 µM; hits give high values. The essentials: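 Growth inhibition of the yeast strain was measured after compound exposure and expressed relative to vehicle-treated controls. The strain carries defined defects in DNA damage repair.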

Regarding `CCC(O)(c1ccc(OC)cc1)C(O)(CC)c1ccc(OC)cc1` (stereo unspecified), the growth inhibition is 9.2% in test [1]; 2.05% in test [2]; 16.4% in test [3]; 7.8% in test [4]; 5.85% in test [5]; 4.9% in test [6].
In the case of `COc1cc(N=C2C=CC(=O)C=C2)c2ncccc2c1`, the growth inhibition in test [1] was 2.95%; in test [2], 1.05%; in test [3], 4.1%; in test [4] it was -33.1%; in test [5], -0.7%; in test [6], 3.75%.
For the molecule `NC(=O)N/N=C/c1ccccc1N`, the growth inhibition was 5.85% in test [1]; -6.75% in test [2]; 0.95% in test [3]; -22.1% in test [4]; -8.65% in test [5]; -2.7% in test [6].
Regarding `NCCNCCCCCCNC(=O)c1cccc2cc3ccccc3nc12`, the growth inhibition was -6.7% in test [1]; -25.4% in test [2]; -30.1% in test [3]; -7.55% in test [4]; -14% in test [5]; -102% in test [6].
As to `CN(C)Cc1cc(CN(C)C)cc(CN(C)C)c1`, the growth inhibition in test [1] is 0.3%; in test [2], 15.8%; in test [3], 3.45%; in test [4] it was -22.9%; in test [5], -11.2%; in test [6], -19.8%.
As for `CCOc1ccccc1N(CCN(C)C)C(=O)C(c1ccccc1)c1ccccc1`, the growth inhibition in test [1] is 20.9%; in test [2] it was -18.7%; in test [3], 1.05%; in test [4] it was -7.7%; in test [5] it was 25.6%; in test [6], 31.8%.
Regarding `O=C(OC(CN1CCCCC1)CN1CCCc2ccccc21)C(O)C(O)C(O)(CO)C(=O)OC(CN1CCCCC1)CN1CCCc2ccccc21` (stereo unspecified), the growth inhibition in test [1] is 15.4%; in test [2] it was 7.05%; in test [3], 43.8%; in test [4] it was 1.8%; in test [5], 7.95%; in test [6], 41.1%.
With `COc1ccc2cc(CC(=O)c3ccccc3)ccc2c1`, the growth inhibition in test [1] was -24.2%; in test [2], -6.95%; in test [3], -11.2%; in test [4], -37.8%; in test [5], -17.1%; in test [6], -3.5%.
As for `O=S1CCS(=O)CCS(=O)CC1` (stereo unspecified), the growth inhibition in test [1] is -17.1%; in test [2], -2.3%; in test [3], -0.6%; in test [4], -18.6%; in test [5] it was -0.4%; in test [6], -9.7%.
For `O=c1oc2c3ccc4ccccc4c3n(CCN3CCCCC3)c2c2ccccc12`, the growth inhibition was 30.4% in test [1]; 53.6% in test [2]; 22.9% in test [3]; 32.5% in test [4]; 44.3% in test [5]; 77.1% (active) in test [6].
On to `C[C@@]12CCC3C1C=C1C(=O)c4cc(O)ccc4C(=O)[C@]1(O2)[C@@]3(C)C=O`, for which the growth inhibition was -10.7% in test [1]; 2% in test [2]; 78.8% (active) in test [3]; 51.1% in test [4]; 76.3% (active) in test [5]; 89.7% (active) in test [6].
With `CCC(C(=O)O)C(=O)O`, the growth inhibition in test [1] is -16.9%; in test [2], -38.4%; in test [3] it was -23.7%; in test [4], 14.3%; in test [5], -7.75%; in test [6], 10.3%.
In the case of `COc1cc([C@@H]2OC[C@@H]3C(c4cc(OC)c5c(c4)OCO5)OC[C@@H]32)cc(OC)c1OC` (stereo partly specified), the growth inhibition is 23.8% in test [1]; -4.5% in test [2]; 26.6% in test [3]; 31.1% in test [4]; 4.3% in test [5]; -40.8% in test [6].
On to `c1cc(N2CCOCC2)ccc1Cc1ccc(N2CCOCC2)cc1`, for which the growth inhibition in test [1] was -13.2%; in test [2] it was 0.9%; in test [3], -4.1%; in test [4] it was 0.45%; in test [5], -17.6%; in test [6], -13.1%.
Turning to `Nc1nc(N)c2nc(-c3ccc([N+](=O)[O-])cc3)c(=O)[nH]c2n1`, the growth inhibition was -9.75% in test [1]; -8.5% in test [2]; -2.05% in test [3]; -11.3% in test [4]; 29.2% in test [5]; 14.7% in test [6].
On to `CCCCN=C(N)N=C(N)N`, for which the growth inhibition in test [1] is 6.7%; in test [2], 2.75%; in test [3] it was 0.75%; in test [4], -7.45%; in test [5], -5.15%; in test [6], 4.05%.
In the case of `C[CH2][Ge]([CH2]C)[CH2]C.C[CH2][Ge]([CH2]C)[CH2]C.C[CH2][Ge]([CH2]C)[S][Ge]([CH2]C)[CH2]C`, the growth inhibition in test [1] is 25.1%; in test [2] it was 29.5%; in test [3] it was 52.7%; in test [4], 40.4%; in test [5], 35.9%; in test [6], 6.75%.
Consider `COC(=O)c1ccc(OC(=O)Nc2ccc(SC)cc2)cc1`, for which the growth inhibition in test [1] is 3.2%; in test [2], 40.5%; in test [3] it was 25.4%; in test [4] it was -3.4%; in test [5], 34.2%; in test [6], 11.7%.
`COc1cc(NC(C)=O)c2nccnc2c1`: the growth inhibition in test [1] is -16.4%; in test [2], -21.6%; in test [3], 0.1%; in test [4], -20.6%; in test [5], -0.95%; in test [6], -14.2%.
For the molecule `Cn1c(=O)c2[nH]c(=S)n(CC3CCCCC3)c2n(C)c1=O`, the growth inhibition in test [1] was -1.95%; in test [2] it was -3.55%; in test [3] it was -8.4%; in test [4], -29%; in test [5], 0.1%; in test [6] it was 17.4%.
Turning to `Cc1c(C)c(Br)c(C)c(C)c1Br`, the growth inhibition is -7.45% in test [1]; -18.3% in test [2]; 4.25% in test [3]; 10.3% in test [4]; -6.2% in test [5]; -16.8% in test [6].
